Measurements published in PubChem BioAssay (Tox21).
Records with an inconclusive call do not appear. Where a structure was tested more than once in an assay, its records may differ in their call. Active and inactive are the calls of the source. The call rests on the fitted dose curve; in most records, active means well fitted curve in the direction sought with a large enough effect in the repeat runs; inconclusive means weak or mixed curves; inactive means no such curve, though single readings can be large; an effect the other way counts as inactive or inconclusive.

Key:
[1] = A CellTox Green Cytotoxicity Assay to monitor cytotoxicity in HEK293 cells - 40 hour (AID 1224871); further: nearly all actives have a fitted effect of over 45% in size
Summary of the method: (§1)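 Seeding of HEK293 cells together with cytotoxicity dye preceded a 5 h incubation at 37 C/5% CO2. Test compounds in DMSO were then added and fluorescence monitored across 40 h.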

[2] = qHTS RealTime-Glo MT Cell Viability Assay in HEK293 cells - 16 hour (AID 1224872); further: top concentration of the series differs between compounds; nearly all actives have a fitted effect of over 50% in size
Summary of the method: (§2)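 Cells + reagent dispensed (600 cells/well, HEK293) → 5 h at 37 C/5% CO2 → 23 nL compound in DMSO pinned → 40 h at 37 C → luminescence read at 0, 8, 16, 24, 32, 40 h.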

[3] = qHTS RealTime-Glo MT Cell Viability Assay in HepG2 cells - 8 hour (AID 1224873); further: nearly all actives have a fitted effect of over 55% in size
Summary of the method: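 HepG2 cells mixed with RealTime-Glo MT reagents (NanoLuc plus cell-permeant prosubstrate) were seeded at 600 cells/well, incubated 5 h at 37 C/5% CO2, then pinned with compounds in DMSO; nonlytic luminescence tracked viability during 40 h treatment.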

[4] = qHTS RealTime-Glo MT Cell Viability Assay in HEK293 cells - 40 hour (AID 1224874); details: RealTime-Glo luminescence; max response: stronger effect = lower value; further: nearly all actives have a fitted effect of over 50% in size
Summary of the method: (§3)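 Tox21 screen in HEK293 using RealTime-Glo MT chemistry, with cells and reagent co-dispensed. Luminescence proportional to viable cell number was captured at intervals during 40 h compound exposure at 37 C.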

[5] = A CellTox Green Cytotoxicity Assay to monitor cytotoxicity in HEK293 cells - 24 hour (AID 1224875); further: series mostly up to about 77 µM; nearly all actives have a fitted effect of over 45% in size
Summary of the method: as §1

[6] = A CellTox Green Cytotoxicity Assay to monitor cytotoxicity in HepG2 cells - 16 hour (AID 1224876); further: nearly all actives have a fitted effect of over 45% in size
Summary of the method: (§4)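 Nonlytic assay: viable cells exclude the dye, so fluorescence scales with cell death. HepG2 at 600 cells/well, compounds added after 5 h, signal read across 40 h.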

[7] = qHTS RealTime-Glo MT Cell Viability Assay in HepG2 cells - 32 hour (AID 1224877); further: nearly all actives have a fitted effect of over 55% in size
Summary of the method: (§5)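 Real-time, nonlytic viability: 600 HepG2 cells/well mixed with NanoLuc enzyme plus prosubstrate; 5 h settle, compound (DMSO) added by pintool; luminescence monitored over 40 h at 37 C.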

[8] = A CellTox Green Cytotoxicity Assay to monitor cytotoxicity in HepG2 cells - 24 hour (AID 1224878); further: nearly all actives have a fitted effect of over 45% in size; further: potency means the concentration at half of the fitted maximal effect
Summary of the method: as §4

[9] = A CellTox Green Cytotoxicity Assay to monitor cytotoxicity in HepG2 cells - 40 hour (AID 1224879); further: nearly all actives have a fitted effect of over 40% in size; further: potency means the concentration at half of the fitted maximal effect
Summary of the method: as §4

[10] = qHTS RealTime-Glo MT Cell Viability Assay in HEK293 cells - 0 hour (AID 1224880); further: nearly all actives have a fitted effect of over 45% in size; further: potency means the concentration at half of the fitted maximal effect; on activity change, negative = cytotoxicity: top concentration of the series differs between compounds
Summary of the method: as §3

[11] = A CellTox Green Cytotoxicity Assay to monitor cytotoxicity in HEK293 cells - 32 hour (AID 1224881); further: nearly all actives have a fitted effect of over 40% in size
Summary of the method: as §1

[12] = A CellTox Green Cytotoxicity Assay to monitor cytotoxicity in HepG2 cells - 0 hour (AID 1224882); further: nearly all actives have a fitted effect of over 35% in size
Summary of the method: as §4

[13] = A CellTox Green Cytotoxicity Assay to monitor cytotoxicity in HepG2 cells - 32 hour (AID 1224883); further: nearly all actives have a fitted effect of over 50% in size; further: potency means the concentration at half of the fitted maximal effect
Summary of the method: as §4

[14] = A CellTox Green Cytotoxicity Assay to monitor cytotoxicity in HEK293 cells - 8 hour (AID 1224884); further: nearly all actives have a fitted effect of over 35% in size
Summary of the method: as §1

[15] = qHTS RealTime-Glo MT Cell Viability Assay in HEK293 cells - 24 hour (AID 1224886); further: top concentration of the series differs between compounds; nearly all actives have a fitted effect of over 50% in size
Summary of the method: as §2

[16] = qHTS RealTime-Glo MT Cell Viability Assay in HEK293 cells - 8 hour (AID 1224887)
Summary of the method: as §3

[17] = A CellTox Green Cytotoxicity Assay to monitor cytotoxicity in HEK293 cells - 16 hour (AID 1224888); further: nearly all actives have a fitted effect of over 35% in size
Summary of the method: as §1

[18] = qHTS RealTime-Glo MT Cell Viability Assay in HepG2 cells - 0 hour (AID 1224889); further: nearly all actives have a fitted effect of over 50% in size; further: potency means the concentration at half of the fitted maximal effect
Summary of the method: as §5

[19] = A CellTox Green Cytotoxicity Assay to monitor cytotoxicity in HepG2 cells - 8 hour (AID 1224890); further: nearly all actives have a fitted effect of over 45% in size
Summary of the method: as §4

[20] = qHTS RealTime-Glo MT Cell Viability Assay in HepG2 cells - 16 hour (AID 1224885); further: nearly all actives have a fitted effect of over 50% in size
Summary of the method: as §5
On the % scale 0 is the no-effect control and ±100 the full control effect.

CN1CCC(=C2c3ccccc3CC(=O)c3sccc32)CC1
inactive: Potency [1] | Potency [2] | Potency [3] | max response [4] -28.2% | Potency [5] | Potency [6] | Potency [7] | Potency [8] | Potency [9] | Potency [10] | Potency [11] | Potency [12] | Potency [13] | Potency [14] | Potency [15] | Potency [16] | Potency [17] | Potency [18] | Potency [19]

CCc1cccc2c(CCO)c[nH]c12
inactive: Potency [1] | Potency [2] | Potency [3] | max response [4] 0.292% | Potency [5] | Potency [6] | Potency [7] | Potency [8] | Potency [9] | Potency [11] | Potency [12] | Potency [13] | Potency [14] | Potency [20] | Potency [15] | Potency [16] | Potency [17] | Potency [18]

CC(=O)OCC(=O)[C@@]1(O)CC[C@H]2[C@@H]3CCC4=CC(=O)CC[C@]4(C)[C@H]3C(=O)C[C@@]21C
inactive: Potency [1] | Potency [2] | Potency [3] | max response [4] -9.91% | Potency [5] | Potency [6] | Potency [7] | Potency [8] | Potency [9] | Potency [12] | Potency [13] | Potency [14] | Potency [20] | Potency [15] | Potency [16] | Potency [17] | Potency [19]
active: Potency [10] 6.01 µM | Potency [18] 1.07 µM

O=C(O)CN(CCOCCOCCN(CC(=O)O)CC(=O)O)CC(=O)O
inactive: cytotoxicity increase [1] 0.853% [at 0.29 µM] | activity change, negative = cytotoxicity [2] -0.382% [at 0.29 µM] | viability change, negative = cytotoxic [3] -0.725% [at 0.29 µM] | max response [4] 6.77% | activity change [5] 5.13% [at 0.29 µM, stronger effect = higher value] | cytotoxicity increase [6] -23.6% [at 0.29 µM] | activity change, negative = cytotoxic [7] 3% [at 0.29 µM] | cytotoxicity [8] -22.1% [at 0.29 µM] | cytotoxicity increase [9] -20% [at 0.29 µM] | activity change, negative = cytotoxicity [10] 4.27% [at 0.29 µM] | cytotoxicity [12] -19.1% [at 0.29 µM] | cytotoxicity increase [13] -22.8% [at 0.29 µM] | cytotoxicity increase [14] 1.88% [at 0.29 µM] | activity change, negative = cytotoxic [20] 0.683% [at 0.29 µM] | activity change, negative = cytotoxicity [15] -2.79% [at 0.29 µM] | activity change, negative = cytotoxicity [16] 1.96% [at 0.29 µM] | activity change [17] 1.33% [at 0.29 µM, stronger effect = higher value] | activity change, negative = cytotoxicity [18] -0.153% [at 0.29 µM]

Cc1ccc(=O)n(-c2ccccc2)c1
inactive: Potency [1] | Potency [2] | Potency [3] | max response [4] 1.08% | Potency [5] | Potency [6] | Potency [7] | Potency [8] | Potency [9] | Potency [10] | Potency [12] | Potency [13] | Potency [14] | Potency [15] | Potency [16] | Potency [17] | Potency [18] | Potency [19]

COC(=O)CC(C)=O
inactive: Potency [1] | Potency [2] | Potency [3] | max response [4] 11.5% | Potency [5] | Potency [6] | Potency [7] | Potency [8] | Potency [9] | Potency [11] | Potency [12] | Potency [13] | Potency [14] | Potency [20] | Potency [15] | Potency [16] | Potency [17] | Potency [18]

CCOC(=O)c1ccc(C)cc1
inactive: Potency [1] | Potency [2] | Potency [3] | max response [4] 8.25% | Potency [5] | Potency [6] | Potency [7] | Potency [8] | Potency [9] | Potency [10] | Potency [12] | Potency [13] | Potency [14] | Potency [15] | Potency [16] | Potency [17] | Potency [18] | Potency [19]

CCCCOCCOCCOCc1cc2c(cc1CCC)OCO2
inactive: Potency [1] | Potency [2] | Potency [3] | max response [4] -15.9% | Potency [5] | Potency [6] | Potency [7] | Potency [10] | Potency [12] | Potency [14] | Potency [20] | Potency [15] | Potency [16] | Potency [17] | Potency [18] | Potency [19]
22.1 µM (active) and inactive: Potency [8] | Potency [9] | Potency [13]

CCN(CC)CCOCCOC(=O)C1(c2ccccc2)CCCC1
inactive: Potency [1] | Potency [2] | Potency [3] | max response [4] -9.14% | Potency [5] | Potency [6] | Potency [7] | Potency [8] | Potency [9] | Potency [10] | Potency [12] | Potency [13] | Potency [14] | Potency [20] | Potency [15] | Potency [16] | Potency [17] | Potency [18]

CC(C)CNCC(C)C
inactive: Potency [1] | Potency [2] | Potency [3] | max response [4] 0.947% | Potency [5] | Potency [6] | Potency [7] | Potency [8] | Potency [9] | Potency [10] | Potency [12] | Potency [13] | Potency [14] | Potency [20] | Potency [15] | Potency [16] | Potency [17] | Potency [18] | Potency [19]

Cc1c(O)cccc1O
inactive: Potency [1] | Potency [2] | Potency [3] | max response [4] 1.57% | Potency [5] | Potency [6] | Potency [7] | Potency [8] | Potency [9] | Potency [10] | Potency [12] | Potency [13] | Potency [14] | Potency [20] | Potency [15] | Potency [16] | Potency [17] | Potency [18] | Potency [19]

CCn1nc(C(=O)O)c(=O)c2cc3c(cc21)OCO3
inactive: Potency [1] | Potency [2] | Potency [3] | max response [4] 4.37% | Potency [5] | Potency [6] | Potency [7] | Potency [8] | Potency [9] | Potency [10] | Potency [12] | Potency [13] | Potency [14] | Potency [20] | Potency [15] | Potency [16] | Potency [17] | Potency [18] | Potency [19]

NC(=O)COCCN1CCN(C(c2ccccc2)c2ccc(Cl)cc2)CC1 (stereo unspecified)
inactive: Potency [1] | Potency [2] | Potency [3] | max response [4] 4.08% | Potency [5] | Potency [6] | Potency [7] | Potency [8] | Potency [9] | Potency [10] | Potency [12] | Potency [13] | Potency [14] | Potency [20] | Potency [15] | Potency [16] | Potency [17] | Potency [18] | Potency [19]
